Assay outcomes deposited in PubChem BioAssay by National Center for Advancing Translational Sciences (NCATS).
The list is not random: actives were taken first. Their share in the collection is about 8.2%.
KB-3-1 tox = KB-3-1 parental cell cytotoxicity; KB-3-1 viability, CellTiter-Glo ATP luminescence, 72 h; Potency, µM (top dose mostly 46.1 µM), hits mostly cytotoxic; 400,000 tested, 1.4% active; further: on the % scale 0 is the no-effect control and ±100 the full control effect; nearly all actives have a fitted effect of over 60% in size
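Here the drug-naive KB-3-1 line serves as comparator for MDR sub-line selectivity; cells received compound titrations, 72 h at 37 °C, then CellTiter-Glo readout.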
SW480 rerep = inducers of DNA re-replication in SW480 colon cancer cells | SW480 DNA re-replication, Hoechst DNA content imaging, 48 h | Potency, µM (top dose mostly 46.1 µM), for the others: top-dose re-replication activation, hits mostly activators | 340,000 tested, 1.8% active; further: % of control where 0% means no effect; nearly all actives have a fitted effect of over 55% in size
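Image-based DNA-content assay: after two days of treatment, nuclei were labelled with the DNA dye Hoechst and imaged, and hits were compounds raising the count of nuclei showing high fluorescence intensity.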
ELG1 repair inh = blocks ELG1-dependent DNA repair in HEK293T cells | 330,000 tested, 2.3% active | Potency, µM (titrated, usually from 46.1 µM), inactives show top-dose activity change, negative = inhibition, actives largely listed as inhibitors | AID 504467 | HEK293T ELG1-luciferase reporter, luminescence, 16 h; DNA damage induced by 5-fluorouridine; further: on the % scale 0 is the no-effect control and ±100 the full control effect; nearly all actives have a fitted effect of over 55% in size
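5-Fluorouridine DNA damage + compound/DMSO, 2,000 cells/well, 16 h, 37 °C/5% CO2. ONE-Glo, 30 min RT, luminescence. Readout = decrease in reporter signal.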
MCF10A rereplic = DNA re-replication induction in MCF 10a cells. MCF 10A DNA re-replication, Hoechst nuclear intensity, 48 h. Potency, µM (doses to about 46.1 µM), without a hit: at the top dose activity, positive = re-replication, most hits filed as activators. 350,000 tested, 2.9% active. AID 624296; further: % of control where 0% means no effect; nearly all actives have a fitted effect of over 50% in size
KB-V1 cytotox = KB-V1 MDR subline cytotoxicity | 400,000 tested, 3.4% active | KB-V1 MDR cells viability, CellTiter-Glo, 72 h | Potency, µM (series often up to 46.1 µM), hits mostly cytotoxic | AID 1347076; further: on the % scale 0 is the no-effect control and ±100 the full control effect; nearly all actives have a fitted effect of over 60% in size
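Potencies derive from concentration-effect curves fitted to normalized luminescence (CellTiter-Glo) of KB-V1 cells treated for 72 h at 37 degrees C in phenol-red-free DMEM containing 10% FBS.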
The depositor's hits bear a star. The call rests on the fitted dose curve; in most records, active means well fitted curve in the direction sought with a large enough effect; inconclusive means small, poorly fitted or top-dose-only effect, or another doubt; inactive means no such curve, though single readings can be large; an effect the other way counts as inactive or inconclusive. Potency means the concentration at half of the fitted maximal effect.

Results for COc1cccc(OC)c1C(=O)NC1C(=O)N2C1SC(C)(C)C2C(=O)O (centres undefined) ?
SW480 rerep: -6%; MCF10A rereplic: -3%

Results for Cc1ccc(CNC(=O)C2CCN(S(=O)(=O)c3ccc4[nH]c(=O)ccc4c3)CC2)cc1 ?
KB-3-1 tox: inactive; KB-V1 cytotox: inconclusive

How did C/C=C/Cn1c(SCc2ccccc2)nc2c1c(=O)[nH]c(=O)n2C do in these assays?
KB-3-1 tox: inactive; SW480 rerep: -2%; ELG1 repair inh: -9%; MCF10A rereplic: 4%; KB-V1 cytotox: 2.9µM*

How did CCc1cc(=O)oc2cc(C)c(CN3CCCC3)c(O)c12 do in these assays?
KB-3-1 tox: inactive; SW480 rerep: -4%; ELG1 repair inh: -1%; MCF10A rereplic: inconclusive; KB-V1 cytotox: inconclusive

How did FC(F)(F)c1cccc(Cn2nnnc2-c2cccc(C(F)(F)F)c2)c1 do in these assays?
KB-3-1 tox: inactive; SW480 rerep: 0%; ELG1 repair inh: -12%; MCF10A rereplic: inconclusive; KB-V1 cytotox: 15µM*

How did O=C(NCCO)c1cc2c(s1)CCC2 do in these assays?
KB-3-1 tox: inactive; SW480 rerep: inconclusive; ELG1 repair inh: 13%; MCF10A rereplic: 0.25µM*; KB-V1 cytotox: inactive

Results for COc1cc(C=C2C(=O)c3ccccc3C2=O)cc(OC)c1OC ?
KB-3-1 tox: inactive; SW480 rerep: 1%; ELG1 repair inh: 10%; MCF10A rereplic: 0%; KB-V1 cytotox: inactive

Results for CC1CCC(NC(=O)C2c3ccccc3C(=O)N2Cc2cccs2)CC1 (centres undefined) ?
KB-3-1 tox: inactive; SW480 rerep: 1%; ELG1 repair inh: -1%; MCF10A rereplic: -1%; KB-V1 cytotox: 3.7µM*

How did CCOC(=O)N1CCC(n2c(SCC(=O)N3CCC(C)CC3)nc3ccccc3c2=O)CC1 do in these assays?
KB-3-1 tox: inconclusive; SW480 rerep: 12%; ELG1 repair inh: inconclusive; MCF10A rereplic: inconclusive; KB-V1 cytotox: 21µM*

What do the screens show for `O=C(Nc1ccccc1)C(=O)Nc1ccc2c(c1)N(C(=O)C1CC1)CCC2`?
KB-3-1 tox: 23µM*; SW480 rerep: inconclusive; ELG1 repair inh: inconclusive; MCF10A rereplic: inconclusive; KB-V1 cytotox: inconclusive

Results for Cc1sc2ncnc(N3CCN(C(=O)c4ccco4)CC3)c2c1C ?
KB-3-1 tox: inconclusive; SW480 rerep: -1%; ELG1 repair inh: 12µM*; MCF10A rereplic: inconclusive; KB-V1 cytotox: 18µM*

Results for CCOC(=O)c1c(C)c(C(=O)NC2CCCCCC2)c(C)n1C ?
KB-3-1 tox: inactive; SW480 rerep: 3%; ELG1 repair inh: inconclusive; MCF10A rereplic: 20%; KB-V1 cytotox: 8.2µM*

Results for COc1ccc(OC)c(NS(=O)(=O)c2ccc(Cl)s2)c1 ?
KB-3-1 tox: inconclusive; SW480 rerep: inconclusive; ELG1 repair inh: inconclusive; MCF10A rereplic: inconclusive; KB-V1 cytotox: 16µM*

How did N#Cc1cc(-c2ccccc2)[nH]c1-c1nccc2ccccc12 do in these assays?
KB-3-1 tox: inconclusive; SW480 rerep: inconclusive; ELG1 repair inh: 9.2µM*; MCF10A rereplic: inconclusive; KB-V1 cytotox: inactive

Results for COc1ccc2oc(-c3ccc(C)c(NC(=O)c4ccc(N5CCCCC5)c([N+](=O)[O-])c4)c3)nc2c1 ?
KB-3-1 tox: inactive; KB-V1 cytotox: inactive

Results for O=C(OCN1C(=O)c2ccccc2C1=O)c1cccc(OC(F)F)c1 ?
KB-3-1 tox: inactive; SW480 rerep: 0%; ELG1 repair inh: 11%; MCF10A rereplic: -3%; KB-V1 cytotox: inactive

What do the screens show for `C=CCn1c(SCC#N)nc2cc(Cl)ccc2c1=O`?
KB-3-1 tox: inactive; KB-V1 cytotox: inactive

How did Cc1cc2c(cc1C)N(C(=O)CSC1=NCCS1)C(C)(C)c1ssc(=S)c1-2 do in these assays?
KB-3-1 tox: inactive; SW480 rerep: 10%; ELG1 repair inh: 5%; MCF10A rereplic: 4%; KB-V1 cytotox: 16µM*

How did COc1ccccc1C1NC(=O)NC(C)=C1C(=O)OC1CCCC(C)C1 (centres undefined) do in these assays?
KB-3-1 tox: inactive; SW480 rerep: -28%; ELG1 repair inh: -12%; MCF10A rereplic: inconclusive; KB-V1 cytotox: inactive

What do the screens show for `CN(Cc1ccccc1N1CCCC1)C(=O)c1cc2cc(Cl)ccc2o1`?
KB-3-1 tox: inconclusive; SW480 rerep: -25%; ELG1 repair inh: -16%; MCF10A rereplic: 15µM*; KB-V1 cytotox: inconclusive

Results for C#CCN1C(=O)S/C(=C\c2ccc(-c3ccc(C(=O)O)cc3C)o2)C1=O ?
KB-3-1 tox: inactive; SW480 rerep: 20%; ELG1 repair inh: inconclusive; MCF10A rereplic: -6%; KB-V1 cytotox: inactive

Results for COCCNC(=O)c1c(N)n(/N=C/c2ccc(F)cc2)c2nc3ccccc3nc12 ?
KB-3-1 tox: inactive; SW480 rerep: 5.8µM*; ELG1 repair inh: 0%; MCF10A rereplic: 2.6µM*; KB-V1 cytotox: inactive

Results for COC(=O)c1ccc(NC(=S)N(Cc2cccnc2)Cc2ccco2)cc1 ?
KB-3-1 tox: inactive; SW480 rerep: -13%; ELG1 repair inh: inconclusive; MCF10A rereplic: 3%; KB-V1 cytotox: inactive

What do the screens show for `O=C(Nc1ccc(F)c(Cl)c1)Nc1nnc([C@H]2C[C@H](O)[C@@H](CO)O2)s1`?
KB-3-1 tox: inactive; KB-V1 cytotox: inactive

Results for O=C1CC(NC(=O)C(F)(F)F)c2cc3c(cc21)OCO3 (centres undefined) ?
KB-3-1 tox: inactive; SW480 rerep: -5%; ELG1 repair inh: 0%; MCF10A rereplic: -3%; KB-V1 cytotox: inactive

Results for CCCCCC(C)N (centres undefined) ?
SW480 rerep: 1%; MCF10A rereplic: 4%

What do the screens show for `C=CCN=c1scc(-c2ccc3c(c2)NC(=O)CO3)n1/N=C(\C)c1ccccn1`?
KB-3-1 tox: 5.2µM*; SW480 rerep: -7%; ELG1 repair inh: inconclusive; MCF10A rereplic: inconclusive; KB-V1 cytotox: inconclusive

Results for CC(=O)c1c(C)[nH]c(C(=O)COC(=O)c2c(-c3ccccc3)noc2C)c1C ?
SW480 rerep: -5%; ELG1 repair inh: 21µM*; MCF10A rereplic: inconclusive
